# Measurements taken from ChEMBL document CHEMBL3988442, “University of Dundee, Small-Polar-MMV Screening Library” (2021).
# Screen size: about 48,000 compounds; about 13,000 (27%) showed an effect of 50% or more. This is one part of the list.
# System: Wolbachia pipientis
# Assay: Anti-Wolbachia Cell-Based Screen
# Type: functional
# Design: scale not given: in the data most compounds retested in dose-response had high values
# Settings: 5 µM
row,Structure (SMILES),Percent Effect
1,Cc1nc(CN2CCc3ncnc(C4CC4)c3CC2)cs1.O=C(O)C(F)(F)F,-1.319%
2,COCCN1CCN(C(=O)c2ccccc2C(C)=O)[C@H]2CS(=O)(=O)C[C@H]21,-3.299%
3,CC(C)N1CC(C(=O)NCCOc2ccc3c(c2)OCO3)CC1=O (stereo not given),7.499%
4,Cc1cccc(-c2nc(CN3CCc4c(ncn4C)C3)no2)c1,5.431%
5,Cc1ncc(CNC(C)(C)CO)c2cc(C(=O)c3ccc(Br)cc3)oc12,82.9%
6,Cc1ccccc1CCC1CCCN(Cc2nnc(-c3ccco3)o2)C1 (stereo not given),85.71%
7,O=C(N[C@@H]1CN(Cc2ccco2)[C@@H]2CCCO[C@@H]21)c1cscn1,106.9%
8,Cc1ccc2nc(C)cc(C(=O)NC(C)c3nnn[nH]3)c2c1 (stereo not given),-5.758%
9,CC(C)Oc1ccc(-c2csc(Cn3ccc(=O)[nH]c3=O)n2)cc1,-3.236%
10,O=C1CC2(CCN(C(=O)c3ccccn3)CC2)Oc2c(Br)cc(Br)cc21,106.1%
11,CN(C)S(=O)(=O)N1C[C@H](Oc2cccnc2)[C@H]2OCCC[C@H]21.O=C(O)C(F)(F)F,21.05%
12,Cc1cc(C)c2nc(CN3CCCC(c4cc[nH]n4)C3)cc(O)c2c1 (stereo not given),54.67%
13,COCCN1CCN(Cc2cccc(C(N)=O)c2)CC1C (stereo not given),5.406%
14,CN(C)CC1CSCCCN1S(=O)(=O)c1ccc(C(F)(F)F)cc1 (stereo not given),1.872%
15,Nc1ncccc1CN1C[C@@H](C(=O)O)[C@H](c2cccc(F)c2)C1,-4.464%
16,Cc1cc(CNC(=O)C2CCCN2C(=O)OC(C)(C)C)no1 (stereo not given),-19.91%
17,CCN(Cc1cc(Cl)c(O)c(OC)c1)Cc1nc(COC)no1,-9.296%
18,Cc1nc(CNC(=O)NCCC2=CCCC2)oc1C,-10.48%
19,Clc1cccc2c3c([nH]c12)CCN(Cc1cc2n(n1)CCCNC2)C3,-3.179%
20,c1cnc(N2CCCC(c3cncc(-n4ccnc4)n3)C2)nc1 (stereo not given),115.9%
21,O=C(NCC1CC1)C1CCCN(c2cccc(C(F)(F)F)n2)C1 (stereo not given),-14.15%
22,c1cc2nccc(CC3CCCN(Cc4ncc[nH]4)CC3)c2cn1 (stereo not given),3.513%

row,Structure (SMILES),Percent Effect
1,CC(C)c1cc(NCC2(CO)CCC2)ncn1,-3.782%
2,COc1cccc(-n2cc(CN(C)C(=O)c3cnc(O)cn3)cn2)c1,-3.404%
3,CCC1CN(C(=O)c2cc(CN(C)CCc3ccccc3)on2)CCO1 (stereo not given),-31.04%
4,COc1ncnc(N)c1CNCc1ccccc1-n1cccn1,108.1%
5,Cc1cccc(C(=O)NCc2ccnc(N(C)C)c2)n1,-3.78%
6,CC(C)c1nc(-c2cc(C(=O)NCCN(C)C)c3ccccn23)cs1.O=C(O)C(F)(F)F,-4.099%
7,Cc1nc(C)n(C2CCCN(C(=O)CCOCC(C)C)C2)n1 (stereo not given),96.93%
8,Cc1cccc(N(C)S(=O)(=O)c2cc(C(=O)O)cs2)c1,112.1%
9,Cc1cccc(CN2CCC3(CC2)CN(c2cccnc2)C(=O)CO3)n1.O=C(O)C(F)(F)F.O=C(O)C(F)(F)F,90.31%
10,COC(=O)c1ccc(CNC(=O)Cc2csc(C(C)=O)c2)cc1,12.04%
11,Cn1cccc1CN1CCC2(CCCN(C(=O)c3cnccn3)C2)C1.O=C(O)C(F)(F)F (stereo not given),-0.2095%
12,CCc1ccc(C(=O)Nc2ccc(CC3CC(=O)NC3=O)cc2)s1 (stereo not given),-2.558%
13,Cc1cc(S(=O)(=O)N2CCCc3cc(F)cc(F)c32)sc1C(=O)O,6.843%
14,O=C1O[C@@H]2CN(Cc3ccccc3)C[C@@H]2N1CCCN1CCOCC1,-2.411%
15,NCC1CN(c2nc(-c3cccnc3)nc3c2CCNCC3)CCO1 (stereo not given),-59.49%
16,CC(=O)N1CCC(NC(=O)c2cc(Cl)ccc2-n2cnnn2)CC1,22.58%
17,CS(=O)(=O)N1CCCC12CCCN(C(=O)c1ccno1)C2 (stereo not given),-3.748%
18,Cc1ccccc1C(=O)Nc1ccc(OC2CCN(C)CC2)cc1,-1.73%
19,CC(C)(C)C(=O)NCCC(=O)NS(=O)(=O)c1cccnc1,1.555%
20,CCc1nc(C)c([C@H]2CN(C)C[C@@H]2C(=O)Nc2ccc3[nH]ncc3c2)[nH]1,2.29%
21,CN(Cc1ccco1)C1CCC12CCN(C(=O)c1ccnnc1)CC2.O=C(O)C(F)(F)F (stereo not given),-20.01%
22,O=C(CCn1cc(Cl)cn1)Nc1ncccn1,-3.476%

row,Structure (SMILES),Percent Effect
1,O=C(COc1ccc(Cl)cc1)N1CCN(c2cnccn2)CC1,138.2%
2,COCCN1CCOCC12CCN(c1ccc(C#N)cc1)CC2.O=C(O)C(F)(F)F,1.624%
3,CC(Cc1cncs1)Nc1ncnc2cccc(F)c12 (stereo not given),-13.2%
4,CC(C)c1nc(C2CCCN2C(=O)c2cnc[nH]2)no1 (stereo not given),-3.664%
5,CC(C)c1cc(CN2CCC(CC(=O)O)CC2)no1,25.42%
6,Cc1noc(-c2ccnc(N3CCC(CN4CCOCC4)CC3)c2)n1,3.253%
7,CC(Cn1cccn1)NC(=O)Nc1ccc(N2CCCC2)nc1 (stereo not given),-16.81%
8,O=C(c1c2c(NCC3CC3)ncnc2n2ccccc12)N1CCCC1,17.48%
9,O=C(O)c1ccnc(SCC(F)(F)F)c1,103%
10,CC(C)Cc1noc(CN(C)c2ncccn2)n1,119.3%
11,CCCNC(=O)CSCc1ccc(S(=O)(=O)N(C)C)o1,-0.4398%
12,Cc1ccc2cc(CN(C)Cc3nccs3)c(=O)[nH]c2c1,-5.099%
13,CCN1CCC(N2C[C@H]3OC(=O)N(CCc4cccc(Cl)c4)[C@H]3C2)CC1,-15.6%
14,CC(Cn1ccnc1)NS(=O)(=O)c1ccc(F)c(Cl)c1 (stereo not given),-9.501%
15,CN1CCCC1c1nnc2n1CCN(S(=O)(=O)c1ccccc1Cl)CC2 (stereo not given),104.7%
16,Cc1ccc(Cl)cc1C(=O)N1CCC2(CC1)c1ccccc1[C@@H](N)[C@@H]2O,-15.25%
17,CCO[C@@H]1CC[C@H]2[C@H]1OCCN2S(=O)(=O)c1cn(C)cn1,-10.77%
18,CC(C)NC(=O)[C@@H]1CN(Cc2ccc3c(c2)OCO3)C[C@H]2OCC[C@H]21.O=C(O)C(F)(F)F,-18.01%
19,Cc1ncsc1CCCNC(=O)C1CC2(CCNCC2)CN1C (stereo not given),23.09%
20,Cc1ccc(-c2nc(CNC3CCc4ncnn4C3)no2)cc1 (stereo not given),118.2%
21,O=C(NCc1cccs1)C1CN(C(=O)c2cccs2)CC12CCOCC2 (stereo not given),-10.89%
